# Compounds with a hit are over-represented: about 7.3% of the library has one in this group of screens.
# uPA surface inh = inhibitors of cell surface uPA generation; Potency, µM (series often up to 38.3 µM), without a hit: at the top dose activity change, negative = inhibition, usual class: inhibitors; cell surface uPA generation assay, qHTS; actives 0.31% (n = 330,000); active means well fitted inhibition curve with a large enough effect; inconclusive means small, poorly fitted or top-dose-only effect; inactive means no such curve, though single readings can be large or run the other way; tested in mouse RAW 264.7 cells; further: on the % scale 0 is the no-effect control and ±100 the full control effect; nearly all actives have a fitted effect of over 55% in size
# NPC1 prom act = activates the NPC1 promoter | AID 485313 | Potency, µM (top dose mostly 9.22 µM), for inactives: top-dose activation, usual class: activators | actives 2.4% (n = 320,000) | Huh7 NPC1 promoter luciferase reporter, 24 h; further: % of control where 0% means no effect; nearly all actives have a fitted effect of over 60% in size
#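 Luminescence from an NPC1 promoter-driven luciferase reporter in stably transfected Huh7 cells was measured after 24 h compound treatment at 37 °C, followed by 10 min ambient incubation with luciferase detection reagent.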
# ELG1 genotox = genotoxicity induction in ELG1-luciferase HEK293T cells | Potency, µM (titrated, usually from 46 µM), inactives show top-dose activity change, positive = activation, hits mostly activators | actives 1.3% (n = 330,000) | HEK293T ELG1-luciferase reporter, luminescence, 16 h | AID 504466; further: % of control where 0% means no effect; nearly all actives have a fitted effect of over 60% in size
#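 After overnight (16 hr) compound treatment at 37 °C, ELG1-luciferase HEK293T cells were lysed with ONE-Glo; luminescence quantified 30 min later at room temperature.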
# Rab9 promoter act = activates the Rab9 promoter; Potency, µM (top dose mostly 9.22 µM), for inactives: top-dose activation, negative = inhibition, hits mostly activators; Huh7 Rab9 promoter-luciferase reporter, luminescence, 24 h; actives 2.8% (n = 320,000); further: % of control where 0% means no effect; nearly all actives have a fitted effect of over 60% in size
#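 Promoter activation is measured as luciferase luminescence in Huh7 cells stably transfected with a Rab9 promoter–luciferase construct, following 24 h compound exposure at 37 °C and 10 min reagent incubation at ambient temperature.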
# FLuc modulator = firefly luciferase modulation, counter-screen for miR-21 project | P08659 | purified FLuc, Km substrates, luminescence inhibition | Potency, µM (series often up to 57.5 µM), for inactives: at the highest dose activity change, negative = inhibition, usual class: inhibitors | actives 6.9% (n = 360,000) | AID 588342;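 further: plate controls were vehicle for no effect and reference inhibitor for full effect; nearly all actives have a fitted effect of over 55% in size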
# Target sequence (P08659 whole entry, looked up): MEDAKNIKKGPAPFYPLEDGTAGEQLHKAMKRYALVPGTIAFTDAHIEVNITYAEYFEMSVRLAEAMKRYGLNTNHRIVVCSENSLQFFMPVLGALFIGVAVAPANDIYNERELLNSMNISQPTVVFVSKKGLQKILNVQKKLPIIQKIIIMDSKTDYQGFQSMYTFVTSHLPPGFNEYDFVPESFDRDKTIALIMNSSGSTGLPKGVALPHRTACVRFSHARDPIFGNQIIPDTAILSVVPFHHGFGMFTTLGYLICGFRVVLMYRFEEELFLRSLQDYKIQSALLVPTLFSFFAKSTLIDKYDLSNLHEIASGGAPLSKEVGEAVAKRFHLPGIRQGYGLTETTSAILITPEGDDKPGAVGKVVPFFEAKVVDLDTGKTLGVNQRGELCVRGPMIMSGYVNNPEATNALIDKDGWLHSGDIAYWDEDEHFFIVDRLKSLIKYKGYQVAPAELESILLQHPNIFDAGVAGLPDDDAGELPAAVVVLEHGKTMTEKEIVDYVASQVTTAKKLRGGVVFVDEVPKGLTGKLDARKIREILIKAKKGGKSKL
#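 Purified P. pyralis luciferase (10nM final) with 10uM D-luciferin and 10uM ATP (Km levels) in 50mM Tris acetate pH 7.5, 10mM Mg acetate, 0.01% Tween-20, 0.05% BSA; qHTS 6-point titration, ~60 µM downward; luminescence read.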
# SMN2 splice up = enhancers of SMN2 splice variant expression; HEK293 SMN2-luciferase splicing reporter, luminescence, 30-36 h; actives 2.8% (n = 210,000); Potency, µM (series often up to 46.1 µM), without a hit: at the top dose activity change, positive = activation, usual class: activators; further: % of control where 0% means no effect; nearly all actives have a fitted effect of over 55% in size
#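 qHTS luciferase splicing reporter: luminescence rises when SMN2 exon 7 is included in transfected HEK293 cells. Compound exposure lasted 30-36 h at 37C, with 4.5 mM final sodium butyrate as control, followed by a ONE-Glo read.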
# Active calls of the source: *; ? = inconclusive; / = not tested or not shown; [ ] = dose if it differs, or a comment. Unless noted, the call rests on the fitted dose curve; in most records, active means well fitted curve in the direction sought with a large enough effect; inconclusive means small, poorly fitted or top-dose-only effect, or another doubt; inactive means no such curve, though single readings can be large; an effect the other way counts as inactive or inconclusive. Potency means the concentration at half of the fitted maximal effect.
SMILES,uPA surface inh,NPC1 prom act,ELG1 genotox,Rab9 promoter act,FLuc modulator,SMN2 splice up
COc1ccc(CNC(=O)C(C)n2c(=O)cc(C)c3c(C)nn(-c4ccccc4)c32)cc1 (centres undefined),/,/,/,/,-1.1%,/
CCCCCCC(=O)Nc1ccc2nc3c(=O)n(C)c(=O)n(C)c3nc2c1C,/,/,/,/,-0.6%,-2.1%
Clc1nssc1=Nc1ccc(Br)cc1,-1.2%,3.9%,-5.8%,-1.6%,23.9µM*,-11.7%
O=C(Nc1ccc(Br)c(Cl)c1)c1ccco1,-3.0%,?,20.6µM*,3.55µM*,21.3µM*,?
CCCCCC(=O)Nc1nc2ccccc2[nH]1,/,?,?,?,13.5µM*,14.1µM*
Cn1cccc1C(=O)OCC(=O)Nc1ccc2c(c1)OCCO2,-3.5%,/,1.03µM*,/,/,/
CCc1c(C)nc2nncn2c1Nc1ccc(C)c(F)c1,/,/,/,/,-7.6%,-1.4%
Cc1ccccc1OC(=O)CSc1nnc(-c2ccc(F)cc2)o1,/,/,/,/,-1.2%,/
Cc1ccccc1Cn1c2ccccc2c2cnn(CC(=O)NCCc3ccccc3)c(=O)c21,/,/,/,/,-7.3%,?
CC(C)OC(=O)c1ccc(COC(=O)c2cccc(-c3nnc(-c4ccccc4)o3)c2)cc1,-2.4%,2.24µM*,?,2.51µM*,?,5.01µM*
CC(C)(C)C1CCc2c(sc(NC(=O)c3ccc(Cl)cc3)c2C(=O)NCc2ccco2)C1 (centres undefined),/,/,/,/,0.8%,-5.9%
COc1ccc2cc(-c3csc(-c4cccnc4)n3)ccc2c1,5.0%,3.16µM*,12.6µM*,?,2.13µM*,12.6µM*
Cc1ccc(C(=O)NCCc2ccccc2)cc1,?,?,?,0.0398µM*,0.536µM*,/
Cc1ccc(-c2nc3s/c(=C\c4ccco4)c(=O)n3n2)cc1,6.7%,-3.9%,-1.4%,4.2%,0.757µM*,0.3%
CCCCOc1ccc(-c2ncc([N+](=O)[O-])cn2)cc1,3.3%,3.98µM*,?,3.16µM*,?,/
O=C(NCc1ccco1)c1cc2ccc(O)cc2oc1=O,0.2%,?,?,?,10.7µM*,7.8%
N/C(=C/C(=O)c1ccccc1O)C(F)(F)F,-3.1%,13.0%,3.2%,6.2%,?,-8.9%
OCC1O[C@H]([S-])[C@H](O)[C@@H](O)[C@@H]1O.[Au+] (some centres undefined),/,4.0%[46.1 µM],/,-5.9%[46.1 µM],/,/
CC(=O)N[C@H]1C[C@@H]1c1ccccc1,-8.0%,1.4%,1.0%,19.7%,-1.5%,?
Cc1ccc(OC(C)C(=O)Nc2ccncc2)cc1C (centres undefined),-13.8%,-6.4%,-9.5%,3.6%,-3.1%,/
COc1ccccc1OC(=O)CCc1nc2ccccc2s1,8.7%,4.3%,-5.2%,-1.5%,19µM*,-7.4%
O=C(c1cccs1)N1CCn2c1nc1ccccc12,-5.6%,2.82µM*,?,3.98µM*,?,12.6µM*
CCN1C(=O)C(Cc2nc3ccccc3c(=O)n2-c2ccccc2)c2cc(Br)ccc21 (centres undefined),/,/,/,/,-10.8%,-8.6%
Cc1ccccc1NCC(=O)N/N=C/C(Br)=C/c1ccccc1,?,-6.0%,9.9%,0.7%,1.3%,-17.4%
CC(C)Oc1ccc(CNC(=O)c2ccc3c(c2)nc2n3CCOC2)cc1,/,/,/,/,-1.4%,/
SMILES,uPA surface inh,NPC1 prom act,ELG1 genotox,Rab9 promoter act,FLuc modulator,SMN2 splice up
O=C(NCCc1ccc(Cl)cc1)c1ccc(Cn2c(=O)[nH]c3ccccc3c2=O)cc1,/,-23.3%,/,-14.6%,-1.0%,/
O=c1[nH]c(/C=C2\C=Nc3ccccc32)c(O)n1Cc1ccccc1F,-28.2%,-11.0%,-6.1%,-24.0%,-17.9%,-17.6%
CC(C)Oc1ccc2c(=O)cc(-c3ccccc3)oc2c1,/,/,/,/,/,6.31µM*
Cc1ccc(C)c(N2CCN(c3nccn4nc(-c5ccc(Br)cc5)cc34)CC2)c1,/,/,/,/,-1.1%,2.5%
COC(=O)Cc1c(C)nc2nc(-c3ccc(C)cc3)[nH]n2c1=O,-5.7%,14.6%,?,21.3%,8.49µM*,8.1%
O=c1oc2cc(O)ccc2c2oc3cc(O)ccc3c12,?,0.7%,6.9%,1.0%,19µM*,-23.5%
Cc1ccc(-c2noc(CN3CCOCC3)n2)cc1,-2.7%,3.16µM*,?,2.82µM*,16.9µM*,?
CC(=O)Nc1ccc(NC(=O)Cn2cnc3c(cnn3C(C)(C)C)c2=O)cc1,2.9%,11.1%,23.6%,-2.4%,-5.3%,-8.4%
CCOc1ccc(/C=C2\NC(=S)NC2=O)cc1,-9.5%,-1.2%,-0.4%,-7.0%,16.9µM*,/
COc1cc(/C=N/NS(=O)(=O)c2ccc3ccccc3c2)ccc1OCc1ccc(C(=O)O)cc1,1.0%,0.631µM*,?,2µM*,0.338µM*,/
O=C(NCc1ccccc1)c1cccc(COc2ccc(Cl)cc2)c1,5.3%,1.78µM*,?,2.82µM*,16.9µM*,6.31µM*
CC(=O)Nc1n[nH]c(=S)s1,1.2%,/,/,/,/,/
Cc1csc(NC(=O)c2cc(C)oc2C)n1,-1.6%,?,12.4%,?,21.3µM*,58.0%
COCCn1c(C)cc(O)c(C(c2ccccc2)N2CCN(CCO)CC2)c1=O (centres undefined),/,/,/,/,1.8%,/
CCOc1ccc(C(=O)COC(=O)CNC(=O)C2CCCCC2)cc1,14.9%,-1.7%,2.4%,-5.3%,9.53µM*,/
COc1ccc2cc(C(=O)N/N=C/c3cc(OC)c(OC)c(OC)c3)[nH]c2c1,-11.1%,0.6%,-6.4%,-2.0%,6.75µM*,/
Cc1cc(/C=N/NC(=O)C(=O)NCc2ccccn2)c(C)n1-c1ccccc1,-8.5%,0.2%,?,-3.3%,2.69µM*,20.6%
Cc1ccc(F)cc1NC(=O)CCc1c(C)nn(-c2ccc(N3CCCC3)nn2)c1C,/,/,/,/,-16.9%,/
Fc1ccc(COc2ccc(-c3nnco3)cc2)c(Cl)c1,0.4%,24.5%,24.9%,?,?,/
Cn1cccc1C(=O)N1CCC2(CCCN(Cc3ccccc3)C2)CC1,/,/,/,/,/,-1.9%
O=C1COc2ccc(OCc3ccc(F)cc3)cc21,-8.5%,1.41µM*,?,1.12µM*,4.26µM*,11.2µM*
O=C(Nc1nc(-c2ccco2)c(-c2ccco2)s1)c1cnccn1,-2.4%,-10.7%,-5.8%,-1.3%,-4.3%,/
COc1ccc(-c2nc3ccccn3c2C=O)cc1,-4.6%,3.98µM*,?,3.16µM*,10.7µM*,?
N#Cc1cc(-c2ccccc2)[nH]c1-c1nccc2ccccc12,2.3%,-3.9%,-13.3%,-4.5%,?,/
CC(C)(C)N=Cc1cc(-c2ccccc2)sc1O,-0.2%,2.82µM*,9.2µM*,2.24µM*,5.36µM*,22.4%
O=C(CCc1nc2ccccc2s1)OCC(=O)c1ccc[nH]1,6.2%,-11.4%,-3.5%,2.4%,?,7.7%

# From PubChem BioAssay
